The results in this text go back to PubChem BioAssay (NCI).

Among the test systems are NCI-H23 lung; NCI-H226 lung; NCI-H322M lung; HOP-62 NSCLC; NCI-H460 lung; HOP-92 NSCLC; NCI-H522 lung; A549/ATCC NSCLC; 786-0 renal; COLO 205 colon; DU-145 prostate; K-562 leukemia; MALME-3M melanoma; MDA-MB-231 breast; RXF 393 renal; SF-268 CNS; SF-295 CNS; SF-539 CNS; UACC-257 melanoma; M14 melanoma.
What all share (experiment): NCI-60 one-dose screen, 48 h (100 = growth as untreated, 0 = no growth, -100 = all killed)
Holding throughout (conditions): 10 µM unless noted

Molecules are shown by their SMILES. The panel holds about 83,000 compounds, 20% with a hit somewhere; the sample as a whole holds those more often.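 Interpretation: 100, growth as untreated; towards 0, rising growth inhibition; 0, no net growth; 0 to -100, cell death. Compounds scoring below 10 were considered active.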 Unmarked numbers belong to inactive results. The source made the active and inactive calls.

Take `CC(C)(C)CC(C)(C)Nc1c(-c2c(O)c3ccccc3oc2=O)nc2sc3ccccc3n12`: the growth in the assay with NCI-H23 lung was 44.1%; with NCI-H226 lung it was 56.7%; in the assay with NCI-H322M lung, 42.5%; with HOP-62 NSCLC, 23.1%; in the assay with NCI-H460 lung, 16.6%; in the assay with HOP-92 NSCLC it was 10.8%. The growth is 32.8% in the assay with NCI-H522 lung; 30.9% in the assay on A549/ATCC NSCLC; 35.6% with 786-0 renal; 28.7% in the assay on COLO 205 colon; 53.7% in the assay on DU-145 prostate; 11.8% in the assay on K-562 leukemia. The growth is 50.7% in the assay on MALME-3M melanoma; 61.9% in the assay on MDA-MB-231 breast; 65.9% in the assay on RXF 393 renal; 48% with SF-268 CNS; 3.5% (active) in the assay on SF-295 CNS; 44% in the assay on SF-539 CNS. The growth with UACC-257 melanoma is 38.1%; with M14 melanoma, 41.7%.
`CN(C)CCCNC(=O)c1cncnc1Nc1ccc2c(ccn2Cc2cccc(F)c2)c1`: the growth in the assay on NCI-H23 lung was 95.6%; with NCI-H226 lung, 99.4%; in the assay on NCI-H322M lung, 98.6%; in the assay on HOP-62 NSCLC it was 99.9%; in the assay on NCI-H460 lung, 95.5%; with HOP-92 NSCLC, 78.3%. In addition, the growth is 98.2% in the assay on NCI-H522 lung; 84.9% with A549/ATCC NSCLC; 79.5% in the assay on 786-0 renal; 84.6% in the assay on COLO 205 colon; 97.8% with DU-145 prostate; 37.5% in the assay on K-562 leukemia. Moreover, the growth is 81.9% with MALME-3M melanoma; 67.6% in the assay with MDA-MB-231 breast; 70.9% in the assay with RXF 393 renal; 85.6% in the assay with SF-268 CNS; 106% with SF-295 CNS; 83.7% with SF-539 CNS. Also, the growth with UACC-257 melanoma was 84.4%; in the assay on M14 melanoma, 107%.
Consider `Nc1nc(C(=O)N/N=C/c2ccc(F)cc2)nn1-c1ccc(S(N)(=O)=O)cc1`, for which the growth is 101% in the assay on NCI-H23 lung; 99% in the assay with NCI-H226 lung; 91.1% with NCI-H322M lung; 98.8% in the assay with HOP-62 NSCLC; 106% in the assay on NCI-H460 lung; 98.9% in the assay on HOP-92 NSCLC. Also, the growth was 88.8% with NCI-H522 lung; 95% in the assay with A549/ATCC NSCLC; 97.2% with 786-0 renal; 112% in the assay on COLO 205 colon; 104% with DU-145 prostate; 103% in the assay with K-562 leukemia. In addition, the growth is 89.2% in the assay on MALME-3M melanoma; 96.4% in the assay with MDA-MB-231 breast; 95.5% with RXF 393 renal; 95.7% in the assay on SF-268 CNS; 102% in the assay with SF-295 CNS; 98.9% with SF-539 CNS. For the same compound, the figures for the growth with UACC-257 melanoma and with M14 melanoma were 103% and 99.5%, respectively.
Consider `O=S(Nc1ccccc1)c1ccc(Cl)cc1` (stereo not given), for which the growth is 105% in the assay with NCI-H23 lung; 99.9% in the assay on NCI-H226 lung; 104% in the assay on NCI-H322M lung; 92% with HOP-62 NSCLC; 95.1% with NCI-H460 lung; 103% with HOP-92 NSCLC. Also, the growth in the assay with NCI-H522 lung was 82.8%; with A549/ATCC NSCLC it was 78.9%; in the assay on 786-0 renal it was 103%; in the assay with COLO 205 colon it was 102%; in the assay with DU-145 prostate it was 116%; with K-562 leukemia, 94.6%. Also, the growth is 108% in the assay with MALME-3M melanoma; 103% with MDA-MB-231 breast; 99.2% in the assay on RXF 393 renal; 100% in the assay on SF-268 CNS; 107% with SF-295 CNS; 102% in the assay on SF-539 CNS. In addition, the results for the growth with UACC-257 melanoma and in the assay on M14 melanoma were 86.2% and 99.2%, respectively.
Consider `OC1(c2ccccc2)c2ccccc2N(c2ccccc2)c2ccc(Cl)cc21` (stereo not given), for which the growth is -49.4% (active) in the assay on NCI-H23 lung; -80.7% (active) in the assay with NCI-H226 lung; -90.3% (active) with NCI-H322M lung; -91.7% (active) in the assay with HOP-62 NSCLC; -48.4% (active) with NCI-H460 lung; -76.8% (active) in the assay with HOP-92 NSCLC. Further, the growth in the assay on NCI-H522 lung was -86.8% (active); in the assay with A549/ATCC NSCLC, -12.5% (active); in the assay on 786-0 renal it was -94.6% (active); with COLO 205 colon, -85.7% (active); with DU-145 prostate, -90.6% (active); in the assay on K-562 leukemia, -11.4% (active). For the same compound, the growth in the assay on MALME-3M melanoma was -93.1% (active); with MDA-MB-231 breast it was -77% (active); with RXF 393 renal, -83% (active); in the assay on SF-268 CNS, -72.4% (active); in the assay with SF-295 CNS, -57.6% (active); in the assay with SF-539 CNS, -82.6% (active). Also, the growth is -58.8% (active) in the assay on UACC-257 melanoma and -79.5% (active) with M14 melanoma.
For `CCN(CC)C(=O)C1=C(C)NC(=O)NC1c1ccc2c(c1)OCO2` (stereo not given), the growth is 103% in the assay with NCI-H23 lung; 100% in the assay on NCI-H226 lung; 109% in the assay with NCI-H322M lung; 105% in the assay with HOP-62 NSCLC; 106% in the assay on NCI-H460 lung; 109% with HOP-92 NSCLC. Also, the growth in the assay on NCI-H522 lung is 96.6%; in the assay on A549/ATCC NSCLC it was 106%; in the assay with 786-0 renal, 106%; with COLO 205 colon, 114%; in the assay with DU-145 prostate, 113%; with K-562 leukemia, 101%. The growth was 108% in the assay on MALME-3M melanoma; 108% with MDA-MB-231 breast; 102% in the assay on RXF 393 renal; 102% in the assay on SF-268 CNS; 103% in the assay on SF-295 CNS; 96.2% with SF-539 CNS. The growth with UACC-257 melanoma is 103%; with M14 melanoma, 104%.
Regarding `O=C1O[C@@H](c2ccccc2Cl)[C@@H]2c3cc4c(cc3CCN12)OCO4`, the growth in the assay with NCI-H23 lung was 103%; in the assay with NCI-H226 lung, 93.7%; in the assay with NCI-H322M lung it was 89.3%; in the assay on HOP-62 NSCLC, 96.2%; with NCI-H460 lung, 101%; with HOP-92 NSCLC, 92.5%. In addition, the growth in the assay on NCI-H522 lung was 81.9%; in the assay with A549/ATCC NSCLC, 86.3%; with 786-0 renal it was 97.9%; in the assay with COLO 205 colon, 110%; in the assay on DU-145 prostate it was 105%; in the assay on K-562 leukemia, 87.5%. In addition, the growth in the assay on MALME-3M melanoma is 101%; in the assay on MDA-MB-231 breast it was 97.2%; in the assay on RXF 393 renal, 111%; in the assay on SF-268 CNS, 93.2%; in the assay with SF-295 CNS it was 102%; in the assay with SF-539 CNS it was 107%. Also, the growth in the assay with UACC-257 melanoma was 90.7%; in the assay with M14 melanoma it was 105%.
